Assay [1] is described as follows: Cell Viability - BJ (AID 421; calls by dose curve;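 further: potency means the concentration at half of the fitted maximal effect; cells exposed to compound for 40 hours at 37 °C before readout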). The settings on record: BJ fibroblast viability, qHTS. A digest of the protocol: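 Cytotoxicity in human BJ foreskin fibroblasts is scored as loss of cellular ATP after a 40-hour exposure, measured by luciferase luminescence. Controls are DMSO and 100 uM tamoxifen.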
Background: Quantitative high-throughput screening tests each substance at several concentrations.

The nature of assay [2]: Cell Viability - LYMP2-017 (AID 972).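 Further: cells exposed to compound for 24 hours at 37 °C; nearly all actives have a fitted effect of over 55% in size.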 Further: potency means the concentration at half of the fitted maximal effect. Conditions: LYMP2-017 lymphoblastoid cell viability; series mostly up to 92.2 µM. A digest of the protocol:
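2500 cells/well, 5 h 37 C; cpd 24 h 37 C in complete medium; CellTiter-Glo, 30 min RT; luminescence (ATP). AC50 via Hill fit, qHTS.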

The nature of assay [3]: Cell Viability - LYMP2-022 (AID 987).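 Further: cells exposed to compound for 24 hr; nearly all actives have a fitted effect of over 55% in size.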 Conditions: LYMP2-022 lymphoblastoid cell viability; series mostly up to 92.2 µM. A digest of the protocol: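 qHTS: human lymphoblastoid cells 2500/well; 5 hr 37 C; cpd added; 24 hr 37 C; CellTiter-Glo, 30 min RT; luminescence. AC50 via Hill fit; tetraoctylammonium bromide positive ctrl.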
For assay [4], the target named is Androgen receptor (Homo sapiens) (UniProt P10275). The experiment in a line: qHTS assay for small molecule antagonists of androgen receptor signaling (AID 588516; active means well fitted curve in the direction sought with a large enough effect in the signal ratio, with a control signal flat, not every such curve was filed as active; the % refers to the signal ratio; further: potency means the concentration at half of the fitted maximal effect). Conditions: AR-UAS-bla HEK293, beta-lactamase ratio, antagonist mode, 16 h; series mostly up to 76.8 µM. A digest of the protocol: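 Compounds tested in titration against 10 nM R1881 in AR-responsive bla reporter HEK 293 cells; CCF4 fluorescence (460/530 nm) after 16 h exposure gave IC50 and efficacy.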

The target of assay [5] is Bile acid receptor (Homo sapiens) (UniProt Q96RI1). The experiment in a line: qHTS assay for small molecule antagonists of farnesoid X receptor signaling (AID 588526; calls by dose curve). Conditions: HEK293T FXR-UAS-bla, beta-lactamase ratio, antagonist mode; series mostly up to 76.7 µM. A digest of the protocol: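 Beta-lactamase reporter antagonist mode: HEK293T FXR-UAS-bla cells, titrated compound, CDCA stimulation, 16 h 37 C, CCF4 dye 2 h RT. Data normalized to CDCA 50 uM and DMSO; Hill-fit IC50.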

The nature of assay [6]: Cell Viability - SH-SY5Y (AID 544).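 Further: cells exposed to compound for 40 hours; nearly all actives have a fitted effect of over 55% in size.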 Conditions: SH-SY5Y neuroblastoma cell viability; viability change, negative = cytotoxic: at 92.2 µM (top of the series). A digest of the protocol: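 Luminescent ATP read-out (CellTiter-Glo) measures loss of viable SH-SY5Y neuroblastoma cells after 40 hr compound exposure at 37 °C. AC50 values derive from standard Hill modelling of qHTS concentration-response data.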

Assay [7] is described as follows: Cell Viability - LYMP1-003 - Assay at 40 hr (AID 964). Further: nearly all actives have a fitted effect of over 60% in size. Further: potency means the concentration at half of the fitted maximal effect. Conditions: LYMP1-003 lymphoblastoid viability; series mostly up to 92.2 µM. A digest of the protocol: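 Cells were seeded at 2500 per well and incubated 5 hr at 37 C. Compounds were added across a concentration series and left 40 hr at 37 C. CellTiter-Glo was added for 30 min at room temperature before luminescence reading.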

Assay [8] concerns the target Peroxisome proliferator-activated receptor delta (Homo sapiens) (UniProt Q03181). The experiment in a line: qHTS assay for small molecule antagonists of peroxisome proliferator-activated receptor delta signaling (AID 588535; active means well fitted inhibition curve with a large enough effect in the signal ratio, with a control signal flat, not every such curve was filed as active; the % refers to the signal ratio). The settings on record: HEK293T PPARd-UAS-bla, beta-lactamase FRET ratio, 18 h; series mostly up to 76.7 µM. In a few lines:
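HEK293T PPAR-delta-UAS-bla cells, 4000/well, 2% charcoal/dextran FBS; 5 h 37 C; cpd titration; 18 h 37 C; CCF4 2 h RT; FI 460/530 nm; Hill fit → IC50, efficacy.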

The nature of assay [9]: qHTS assay for small molecule disruptors of the mitochondrial membrane potential - 1 hr assay (AID 651754; calls by dose curve; further: nearly all actives have a fitted effect of over 35% in size). Conditions: series mostly up to 92.2 µM. A digest of the protocol: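 HepG2, 2,000 cells/well, overnight attachment; cpd or DMSO 1 hr, 37C/5% CO2; Mito-MPS dye 30 min, 37C; fluorescence monomer (490/535) and aggregate (540/590).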
A short description of assay [10]: Cell Viability - LYMP2-001 (AID 921).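 Further: cells exposed to compound for 24 h at 37 °C; nearly all actives have a fitted effect of over 70% in size.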 Further: potency means the concentration at half of the fitted maximal effect. Conditions: LYMP2-001 lymphoblastoid cell viability; series mostly up to 92.2 µM. In a few lines:
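A lymphoblastoid cell line of human origin was treated with library compounds across a concentration series for 24 hours, and viable cell number was estimated from ATP-driven luciferase light output. Hill modeling gave AC50.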

The target of assay [11] is Peroxisome proliferator-activated receptor gamma (Homo sapiens) (UniProt P37231). Description: qHTS assay for small molecule antagonists of peroxisome proliferator-activated receptor gamma signaling (AID 588537; active means well fitted inhibition curve with a large enough effect in the signal ratio, with a control signal flat, not every such curve was filed as active; the % refers to the signal ratio;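 further: reporter cells co-stimulated with 50 nM rosiglitazone agonist during compound treatment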). The settings on record: HEK293 PPARg-UAS-bla, beta-lactamase ratio, antagonist mode; series mostly up to 76.8 µM. In a few lines: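 Antagonist mode, beta-lactamase reporter in HEK293; charcoal/dextran FBS 1%; 3000 cells/well, 37 C 6-6.5 h; cpd titration + rosiglitazone 50 nM final, 16 h 37 C; CCF4, 2 h RT; 460/530 nm; Hill fit → IC50, efficacy.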

A short description of assay [12]: qHTS assay for small molecule activators of the human pregnane X receptor (PXR) signaling pathway (AID 720659; call rule not given here). The settings on record: DPX-2 HepG2 CYP3A4-luciferase, 24 h; series mostly up to 92.3 µM.
The nature of assay [13]: qHTS Assay for Identification of Small Molecule Antagonists for NFkB Signaling Pathway (AID 895; active means well fitted inhibition curve with a large enough effect in the signal ratio, with a control signal flat, not every such curve was filed as active; the % refers to the signal ratio). Conditions: NFkB beta-lactamase reporter cells, FRET ratio 460/530; series mostly up to 38.3 µM. In a few lines: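 Beta-lactamase reporter read-out (460 and 530 nm emission ratio, 405 nm excitation, 2 hrs substrate loading RT) after 5 hr stimulation with 10 pM TNF alpha in compound-treated NFkB-bla ME-180 cells in low-serum medium.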

Assay [14] in a line: Counterscreen for APE1 Inhibitors: Fluorescent Dye Displacement Assay (AID 2564).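 Further: loss of thiazole orange fluorescence as the dye is displaced from duplex DNA.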 The settings on record: DNA fluorescent dye displacement counterscreen, fluorescence; series mostly up to 28.5 µM. A digest of the protocol:
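Assay buffer: Tris-HCl pH7.5 with 50mM NaCl, 2 mM MgCl2, 0.01% Tween-20. Dye 250 nM, duplex 50 nM final. Readout: decrease in ThO endpoint fluorescence, 480 nm excitation, 540 nm emission.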
On the technique in general: Counterscreens check selectivity or assay interference.

Assay [15] has as its target Endonuclease 4 (Escherichia coli (strain K12)) (UniProt P0A6C1). Description: Counterscreen for APE1 Inhibitors: qHTS Assay for Inhibitors of Endonuclease IV (AID 2565). The settings on record: E. coli Endo IV, fluorogenic AP-site DNA cleavage; series mostly up to 27.1 µM. In a few lines:
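qHTS concentration-response format; LOPAC1280 tested under APE1-screen conditions. 2 nM enzyme, 15 min compound preincubation at RT, then 50 nM TAMRA/BHQ-2 abasic substrate; kinetic fluorescence read, three reads at 60 s intervals.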

For assay [16], the target named is DNA repair nuclease/redox regulator APEX1 (Homo sapiens) (UniProt P27695). Description: Confirmation qHTS Assay for Inhibitors of the Human Apurinic/apyrimidinic Endonuclease 1 (APE1) (AID 2572).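 Further: fluorescence gain from purified APE1 cutting a TAMRA/BHQ-2 THF abasic duplex; nearly all actives have a fitted effect of over 30% in size.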 Conditions: purified APE1, fluorogenic abasic-site DNA cleavage; series mostly up to 24.4 µM. In a few lines: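 Enzyme and test compound were incubated for 15 min at room temperature, after which a 50 nM (final) double-stranded abasic-site substrate bearing 5'-TAMRA and 3'-BHQ-2 was added. Incision was followed as fluorescence increase over three reads.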

Assay [17] shares this target. Description: qHTS FP-Based Assay for Inhibitors of the Human Apurinic/apyrimidinic Endonuclease 1 (APE1) (AID 2573). Conditions: APE1 binding to TAMRA-labelled double-stranded DNA, fluorescence polarization displacement; series mostly up to 28.5 µM.
Assay [18] can be described thus: Cell Viability - LYMP2-009 (AID 968).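 Further: cells exposed to compound for 24 h at 37 °C; nearly all actives have a fitted effect of over 55% in size.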 Conditions: LYMP2-009 lymphoblastoid cell viability; series mostly up to 92.2 µM.
The subject of another assay is DFO2036. Description: qHTS profiling for inhibitors of Plasmodium falciparum proliferation (AID 504749). Further: nearly all actives have a fitted effect of over 60% in size. Conditions: P. falciparum in erythrocytes, SYBR Green DNA, 72 h; series mostly up to 28.7 µM. In a few lines:
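Infected RBCs, 0.3% parasitemia/2.5% Hct final; cpd 72 h, 37 C, 5% CO2; lysis buffer with saponin/triton/SYBR Green I, o/n RT dark; FI 485/535; norm. to artemisinin (0.29 uM) and DMSO.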

In assay [19] the test system is HIV-1 nucleocapsid protein NCp7 (binding to TG oligonucleotide). The experiment in a line: HIV Nucleocapsid (AID 346; call rule not given here;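 further: potency means the concentration at half of the fitted maximal effect; potency is for inhibitors that block NC binding and lower polarization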). The settings on record: HIV-1 NC / fluorescein-TGTGTGTG probe, fluorescence polarization. In a few lines: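 Inhibition of nucleocapsid binding to single-stranded 5'-TGTGTGTG probe (10 nM) was measured by fluorescence polarization after 1 hr at room temperature with 100 nM protein under high-salt, zinc-containing, reducing conditions.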

A number with no mark means an inactive call. Results filed as inconclusive are left out. The list shows a part of the results. Active and inactive are the calls of the source. Unless noted, the call rests on the fitted dose curve; in most records, active means well fitted curve in the direction sought with a large enough effect; inconclusive means small, poorly fitted or top-dose-only effect, or another doubt; inactive means no such curve, though single readings can be large; an effect the other way counts as inactive or inconclusive.

Sequence of Bile acid receptor (Homo sapiens) (Q96RI1 whole entry, looked up): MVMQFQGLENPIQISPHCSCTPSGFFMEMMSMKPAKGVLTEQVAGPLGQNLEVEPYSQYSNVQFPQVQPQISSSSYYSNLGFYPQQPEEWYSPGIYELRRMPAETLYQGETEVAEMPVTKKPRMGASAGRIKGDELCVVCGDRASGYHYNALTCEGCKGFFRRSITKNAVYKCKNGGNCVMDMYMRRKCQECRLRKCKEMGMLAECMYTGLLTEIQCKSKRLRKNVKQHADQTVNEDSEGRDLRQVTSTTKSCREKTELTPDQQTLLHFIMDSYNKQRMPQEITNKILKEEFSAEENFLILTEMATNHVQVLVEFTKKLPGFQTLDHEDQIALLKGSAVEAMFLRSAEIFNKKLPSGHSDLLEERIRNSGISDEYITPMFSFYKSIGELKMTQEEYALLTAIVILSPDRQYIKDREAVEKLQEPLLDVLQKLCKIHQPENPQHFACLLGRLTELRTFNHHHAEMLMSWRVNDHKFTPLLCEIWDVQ
Sequence of Peroxisome proliferator-activated receptor delta (Homo sapiens) (Q03181 whole entry, looked up): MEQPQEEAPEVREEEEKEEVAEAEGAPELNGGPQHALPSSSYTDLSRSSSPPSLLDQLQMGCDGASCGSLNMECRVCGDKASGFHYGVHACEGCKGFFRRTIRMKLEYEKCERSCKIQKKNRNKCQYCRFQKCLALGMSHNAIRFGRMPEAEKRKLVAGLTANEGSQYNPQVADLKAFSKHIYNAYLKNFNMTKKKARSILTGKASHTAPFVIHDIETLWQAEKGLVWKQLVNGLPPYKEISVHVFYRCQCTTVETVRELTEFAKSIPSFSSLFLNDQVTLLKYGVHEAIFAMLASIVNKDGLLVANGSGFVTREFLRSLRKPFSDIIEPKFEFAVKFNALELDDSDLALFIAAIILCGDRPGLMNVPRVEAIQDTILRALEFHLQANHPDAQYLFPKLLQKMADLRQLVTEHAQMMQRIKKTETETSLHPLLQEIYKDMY
Sequence of Androgen receptor (Homo sapiens) (P10275 whole entry, looked up): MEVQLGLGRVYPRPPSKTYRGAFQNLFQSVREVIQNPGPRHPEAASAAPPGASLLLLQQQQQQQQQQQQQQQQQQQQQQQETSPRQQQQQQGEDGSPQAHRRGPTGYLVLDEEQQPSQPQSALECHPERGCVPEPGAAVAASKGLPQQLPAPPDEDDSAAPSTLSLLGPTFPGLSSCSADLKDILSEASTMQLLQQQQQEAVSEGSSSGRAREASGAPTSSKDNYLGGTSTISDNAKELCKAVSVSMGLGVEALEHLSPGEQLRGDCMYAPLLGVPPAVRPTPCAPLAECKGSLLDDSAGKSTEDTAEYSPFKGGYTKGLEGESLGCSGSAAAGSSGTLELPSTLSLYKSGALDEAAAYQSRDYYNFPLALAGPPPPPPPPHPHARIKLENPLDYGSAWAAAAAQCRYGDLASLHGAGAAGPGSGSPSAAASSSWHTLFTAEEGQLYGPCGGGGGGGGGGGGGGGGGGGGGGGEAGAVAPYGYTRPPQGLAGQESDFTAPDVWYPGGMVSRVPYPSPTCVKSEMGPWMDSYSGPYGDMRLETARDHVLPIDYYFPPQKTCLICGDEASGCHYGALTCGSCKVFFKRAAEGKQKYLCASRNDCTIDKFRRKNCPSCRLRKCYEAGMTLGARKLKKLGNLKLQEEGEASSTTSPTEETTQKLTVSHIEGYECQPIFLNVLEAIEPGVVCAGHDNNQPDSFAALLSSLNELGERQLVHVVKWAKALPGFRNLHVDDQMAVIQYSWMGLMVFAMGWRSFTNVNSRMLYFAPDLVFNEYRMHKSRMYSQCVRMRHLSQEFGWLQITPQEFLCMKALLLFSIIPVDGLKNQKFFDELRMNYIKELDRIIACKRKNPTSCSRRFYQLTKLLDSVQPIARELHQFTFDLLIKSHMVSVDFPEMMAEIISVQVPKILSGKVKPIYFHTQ
Sequence of DNA repair nuclease/redox regulator APEX1 (Homo sapiens) (P27695 whole entry, looked up): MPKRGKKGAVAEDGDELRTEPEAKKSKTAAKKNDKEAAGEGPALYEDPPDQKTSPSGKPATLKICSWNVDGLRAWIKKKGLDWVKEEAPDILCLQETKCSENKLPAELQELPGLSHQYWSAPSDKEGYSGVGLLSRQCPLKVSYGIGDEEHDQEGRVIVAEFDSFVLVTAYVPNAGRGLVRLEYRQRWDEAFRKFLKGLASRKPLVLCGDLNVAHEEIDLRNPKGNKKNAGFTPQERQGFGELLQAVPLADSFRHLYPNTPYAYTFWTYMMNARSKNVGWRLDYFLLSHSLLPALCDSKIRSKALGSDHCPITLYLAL
Sequence of Peroxisome proliferator-activated receptor gamma (Homo sapiens) (P37231 whole entry, looked up): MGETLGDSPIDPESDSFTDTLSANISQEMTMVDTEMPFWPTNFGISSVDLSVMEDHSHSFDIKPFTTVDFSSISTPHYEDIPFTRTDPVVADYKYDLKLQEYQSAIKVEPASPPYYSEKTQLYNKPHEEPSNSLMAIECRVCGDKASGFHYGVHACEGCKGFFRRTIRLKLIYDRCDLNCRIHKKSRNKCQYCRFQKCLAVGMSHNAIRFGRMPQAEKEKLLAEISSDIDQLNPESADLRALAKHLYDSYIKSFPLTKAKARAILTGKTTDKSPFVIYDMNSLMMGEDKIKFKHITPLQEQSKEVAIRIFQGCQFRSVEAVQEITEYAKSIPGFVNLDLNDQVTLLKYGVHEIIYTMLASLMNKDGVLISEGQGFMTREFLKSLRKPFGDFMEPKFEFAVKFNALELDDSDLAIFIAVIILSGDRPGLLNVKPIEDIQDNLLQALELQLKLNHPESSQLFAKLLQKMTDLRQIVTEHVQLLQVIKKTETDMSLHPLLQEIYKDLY

On to `CCNc1nc(Cl)nc(NC(C)C)n1`, for which the Potency in assay [1] is more than 92 µM. In addition, the Potency entry in assay [2] and in assay [3] was “inactive” in each case.

`CCc1cccc(CC)c1N(COC)C(=O)CCl`: in assay [4], the Potency is 44.7 µM (active). The outcome in assay [5] was inactive.

For the molecule `CNC(=O)O/N=C/C(C)(C)SC`, the Potency entry in assay [6], in [7], in assay [8] and in assay [9] was “inactive” throughout. For the same molecule, the result in assay [5] was inactive.

On to `C=CCc1ccc(OC)cc1`, for which the Potency result in [10], in assay [3] and in assay [11] was “inactive” each time. The molecule was classed as inactive in assay [12].

In the case of `C#CCN(C)[C@@H](C)Cc1ccccc1`, the Potency result in [13] is “inactive”.

With `ClC1=C(Cl)C2(Cl)C3C4C=CC(C4)C3C1(Cl)C2(Cl)Cl` (centres undefined), the Potency in [10] was 39.8 µM (active). Further, the Potency entry in assay [9] was “inactive”.

`CCNC[C@H](O)c1cccc(O)c1`: the molecule was classed as inactive in [14], in assay [15], in [16] and in assay [17].

`COc1ccc(OC)c([C@H](O)[C@H](C)N)c1`: the Potency result in [13] is “inactive”.

Turning to `O=S1OCC2C(CO1)C1(Cl)C(Cl)=C(Cl)C2(Cl)C1(Cl)Cl` (centres undefined), the Potency in [7] was 39.8 µM (active). Also, the Potency entry in [4] was “inactive”.

For the molecule `ClC1=C(Cl)C2(Cl)C3C(Cl)C=CC3C1(Cl)C2(Cl)Cl` (centres undefined), the Potency entry in [18] is “inactive”. The result in assay [12] was inactive.

As for `ClC(Cl)=C(c1ccc(Cl)cc1)c1ccc(Cl)cc1`, the Potency result in assay [10], in assay [18], in [2], in [3] and in assay [8] was “inactive” in each case. Further, in assay [5], the result was inactive.

Regarding `CCOCN(C(=O)CCl)c1c(C)cccc1CC`, the Potency is 22.8 µM (active) in assay [1] and 50.1 µM (active) in assay [2]. The Potency entry in [9] is “inactive”.

Regarding `C[N+]1([O-])[C@@H]2CC(OC(=O)[C@@H](CO)c3ccccc3)C[C@@H]1[C@H]1O[C@H]12` (some centres undefined), in the assay on DFO2036, the Potency entry was “inactive”.

In the case of `C[C@H]1CN(C2CCC(C#N)(c3ccc(F)cc3)CC2)CC[C@@]1(C(=O)O)c1ccccc1` (some centres undefined), the Potency entry with DFO2036 is “inactive”.

As for `c1ccc(N2CCC3(CCNCC3)CC2)cc1`, in assay [19], the Potency is more than 20 µM.

As to `CC(C)N(CC[C@@](C(N)=O)(c1ccccc1)c1ccccn1)C(C)C`, the Potency entry in assay [13] is “inactive”.

For the origin of these results see PubChem BioAssay (NCATS).
